The panel holds about 83,000 compounds, 20% with a hit somewhere; the sample as a whole holds those more often.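 96-well plates, one dose, 48 hours. Percent growth reported; active if below 10.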 Values without a mark were called inactive. The source made the active and inactive calls.
How the values were obtained:
Assay in all cases: NCI-60 one-dose screen, 48 h (100 = growth as untreated, 0 = no growth, -100 = all killed)
Settings in all cases: 10 µM unless noted
DU-145 prostate = tested on: DU-145 prostate
K-562 leukemia = tested on: K-562 leukemia
MDA-MB-231 breast = tested on: MDA-MB-231 breast
RXF 393 renal = tested on: RXF 393 renal
SF-268 CNS = tested on: SF-268 CNS
SF-295 CNS = tested on: SF-295 CNS
SF-539 CNS = tested on: SF-539 CNS
UACC-257 melanoma = tested on: UACC-257 melanoma
M14 melanoma = tested on: M14 melanoma
HCT-15 colon = tested on: HCT-15 colon
HT29 colon = tested on: HT29 colon
SNB-75 CNS = tested on: SNB-75 CNS
SNB-19 CNS = tested on: SNB-19 CNS
U251 CNS = tested on: U251 CNS
PC-3 prostate = tested on: PC-3 prostate
SK-MEL-5 melanoma = tested on: SK-MEL-5 melanoma
UACC-62 melanoma = tested on: UACC-62 melanoma
LOX IMVI melanoma = tested on: LOX IMVI melanoma
SK-MEL-28 melanoma = tested on: SK-MEL-28 melanoma
MALME-3M melanoma = tested on: MALME-3M melanoma

SMILES	growth (DU-145 prostate)	growth (K-562 leukemia)	growth (MDA-MB-231 breast)	growth (RXF 393 renal)	growth (SF-268 CNS)	growth (SF-295 CNS)	growth (SF-539 CNS)	growth (UACC-257 melanoma)	growth (M14 melanoma)	growth (HCT-15 colon)	growth (HT29 colon)	growth (SNB-75 CNS)	growth (SNB-19 CNS)	growth (U251 CNS)	growth (PC-3 prostate)	growth (SK-MEL-5 melanoma)	growth (UACC-62 melanoma)	growth (LOX IMVI melanoma)	growth (SK-MEL-28 melanoma)	growth (MALME-3M melanoma)
CC(NC(=O)Oc1cccc2ccccc12)c1ccccc1 (stereo unspecified)	107%	84.1%	77.6%	105%	78.1%	107%	97.9%	73.2%	107%	100%	104%	87.4%	105%	90.7%	84.9%	97%	89.2%	87.2%	110%	
CC(=O)N1N=C(c2ccc(C(F)(F)F)cc2)CC1c1ccc2c(c1)OCO2 (stereo unspecified)	113%	73.8%	82.3%	107%	104%	67.1%	101%	102%	69.7%	81.1%	47.4%	90%	91%	94.6%	73.9%	95%	65%	81.4%	95.4%	
O=C(/C=C/c1c(-c2ccccc2)[nH]c2ccccc12)S(=O)(=O)c1ccccc1	76%	9.37% (active)	63.3%		89.5%	63.5%	89.5%			38.1%	34%	84.5%	82.4%	76.5%	36.5%	37.4%	39.1%	56.5%	72.5%	88.2%
Nc1ccc(N=Nc2ccccc2)cc1[N+](=O)[O-]	109%	87.4%	65.8%	104%	85.3%	113%	92.6%	103%	104%	68.8%	92%	73.3%	95.3%	86.7%	83.9%	93.1%	73%	77.9%	119%	
CCOC(CNCc1cc(C)c2[nH]c3ccccc3c2c1C)OCC	109%	34.3%	63%	73.2%	86.2%	60.2%	83.7%	76%	64.9%	80.7%	53.1%	73.6%	78.6%	83.2%	58.6%	79.8%	77.9%	77.2%	97.3%	
COc1ccc(C(=O)/C=C/c2ccc(C)cc2)cc1OC	11.3%	21.1%	90.7%		57.3%	101%	70.3%		99.2%	46.9%		64.9%	70.3%	27.7%	51%	74%	68.1%	48.6%	87.4%	101%
COc1cccc(N2CCN(CC(=O)N3CCN(c4nnc(-c5ccc(Cl)cc5)c(-c5ccc(Cl)cc5)n4)CC3)CC2)c1	89%	32.6%	83.1%		84.1%	66.7%	57.8%		70.5%	49.5%	51%	76.3%	77.1%	65.7%	15.8%	48.4%	70.4%	65%	88.7%	92.2%
O=C1N=C(N2CCOCC2)S/C1=C\c1cn(-c2ccccc2)nc1-c1ccccc1	69.9%	92.9%	52.7%	51.8%	74.8%	48.4%	28.4%	81.9%	83.5%	89.4%	80.5%	-30.2% (active)	72.1%	66.1%	90.4%	66.4%	77.8%	76%	72%	
O=C(Oc1ccccc1)C(Br)C(Br)c1ccccc1 (stereo unspecified)	-38.7% (active)	-44.2% (active)	101%	98.2%	78.7%	130%	110%	93.9%	102%	95.4%	54.5%	110%	104%	75.7%	55.4%	106%	101%	82.2%	111%	
